SW480 rereplic: induces DNA re-replication in SW480 colon adenocarcinoma cells. Potency, µM (titrated, usually from 46.1 µM), without a hit: at the top dose re-replication activation, hits mostly activators. 340,000 compounds, 1.8% hits. SW480 DNA re-replication, Hoechst DNA content imaging, 48 h; also: potency is read from the fitted curve at half-maximal effect; % of control where 0% means no effect; nearly all actives have a fitted effect of over 55% in size
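Cells (250 per well) received 23 nL compound or DMSO by pin tool and were kept 48 hr at 37 C, 5% CO2. Nuclei were then stained with Hoechst for 40 min and scanned for DNA content.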
Giardia kill: Giardia lamblia killing; activity change, % at 7.66 µM, hits read low; Giardia lamblia trophozoite viability; 340,000 compounds, 0.15% hits; in the data active = activity change below about -80%; inconclusive = between about -30% and that limit;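 also: parasites exposed to compound for two days anaerobically before the ATP read; % is scaled to controls: 0 for no effect and ±100 for the full control effect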
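Trophozoite viability was measured as ATP-dependent luminescence, read 15-30 min after reagent addition. Before that, parasites at 100 cells/well were exposed to compounds for 48 h, anaerobically, at 37 deg C.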
uPA surface inh: blocks generation of uPA at the cell surface | cell surface uPA generation assay, qHTS | Potency, µM (doses to about 38.3 µM), inactives show at the top dose activity change, negative = inhibition, usual class: inhibitors | 330,000 compounds, 0.31% hits | AID 540303; active = well fitted inhibition curve with a large enough effect; inconclusive = small, poorly fitted or top-dose-only effect; inactive = no such curve, though single readings can be large or run the other way; tested in mouse RAW 264.7 cells; also: potency is read from the fitted curve at half-maximal effect; % is scaled to controls: 0 for no effect and ±100 for the full control effect; nearly all actives have a fitted effect of over 55% in size
MCF10A rereplic: DNA re-replication induction in MCF 10a cells; MCF 10A DNA re-replication, Hoechst nuclear intensity, 48 h; Potency, µM (highest dose often 46.1 µM), for inactives: top-dose activity, positive = re-replication, most hits filed as activators; 350,000 compounds, 2.9% hits; also: potency is read from the fitted curve at half-maximal effect; % of control where 0% means no effect; nearly all actives have a fitted effect of over 50% in size
The depositor's hits bear a star; ? = inconclusive; / = no result shown; [ ] = another dose, or the depositor's remark. An excerpt weighted towards active compounds, which were near 4.3% of everything screened. Unless noted, calls follow the shape of the dose curve; as a rule, active = well fitted activation curve with a large enough effect; inconclusive = small, poorly fitted or top-dose-only effect; inactive = no such curve, though single readings can be large or run the other way.

SMILES	SW480 rereplic	Giardia kill	uPA surface inh	MCF10A rereplic
CC(C)(C)c1ccc(C(=O)CCCSC2=C(C#N)C(c3ccco3)C3=C(CCCC3=O)N2)cc1 (centres undefined)	?	28.2	/	?
C=CC(=O)N=c1sc2ccccc2n1-c1ccccc1	3.26µM*	12.9	-13.6%	?
N=c1oc2cc(O)ccc2cc1C(=O)Nc1ccc(F)cc1	8.2µM*	-15.1	-19.2%	9.2µM*
COc1ccc(N(C)S(=O)(=O)c2cccc(C(=O)NCc3ccc(C)cc3)c2)cc1	3.1%	3.0	3.7%	8.1%
Cc1ccc(C2C(/C=C3/SC(=S)NC3=O)=C(c3cccs3)Oc3ccccc32)cc1 (centres undefined)	-0.1%	-8.2	-6.7%	0.6%
COc1ccc(OC)c(NC(=O)CN(Cc2ccc(F)cc2)C2CCCCC2)c1	0.7%	2.7	2.1%	18.4µM*
CC(C)C[C@H]1CNC(=S)N1CC1CCN(CC2CCCC2)CC1	0.0259µM*	-10.6	-5.0%	?
O=[N+]([O-])c1cccc(S(=O)(=O)Nc2nc3ccccc3nc2Nc2cccc(S(=O)(=O)N3CCCCC3)c2)c1	9.0%	-9.6	?	7.9%
O=C(CSc1ncnc2c1nnn2Cc1ccccc1F)N1CCN(c2ccccc2)CC1	23.1%	4.0	-5.4%	20.6µM*
Cc1ccc(CNC(=O)C2CCC(=O)N(CCc3cccc(F)c3)C2)cc1 (centres undefined)	-1.3%	2.0	-4.4%	7.9%
Nc1c(C(=O)C2CC2)sc2nc3c(cc12)CCC3	?	7.6	1.3%	14.6µM*
COc1cc(NC(=O)c2cc(-c3cccnc3)nc3ccc(Br)cc23)cc(OC)c1	-3.5%	4.7	5.4%	16.4µM*
O=C(CNC(=O)c1ccco1)N=Nc1c(O)n(CCc2ccccc2)c2ccccc12	1.84µM*	2.2	1.12µM*	?
CCC(C)Sc1cccc(-c2nc3ccc(Cl)cn3c2NCc2ccccc2)c1 (centres undefined)	26.8%	41.1	?	?
COc1ccc(NS(=O)(=O)c2ccc(N3CCOCC3)c(NC(=O)C(C)C)c2)cc1	-0.1%	11.1	-5.0%	9.1%
COC(=O)[C@H]1[C@H]2CC3c4[nH]c5ccccc5c4CCN3C[C@@H]2CC[C@@H]1O (some centres undefined)	-8.4%	/	/	-2.3%[20.6 µM]
COc1ccccc1CNC(=O)COC(=O)/C=C/c1ccc2c(c1)OCO2	-6.1%	5.2	0.3%	7.4%
CCCC(=O)NC(c1ccc(N(C)C)cc1)c1ccc2cccnc2c1O (centres undefined)	?	6.7	-17.1%	?
CSc1ncnc2[nH]ccc12	2.4%	18.0	-1.2%	0.3%
CC1(C)Cc2ccccc2C(Nn2cnnc2)=N1	0.5%	-4.7	0.8%	22.4%
COc1ccc(C2SCC(=O)N2CCc2ccc(OC)c(OC)c2)cc1 (centres undefined)	10.3µM*	-17.7	?	0.517µM*
CCCCc1ccc(NC(=O)CSC2=C(C#N)C(c3ccco3)C3=C(CCCC3=O)N2)cc1 (centres undefined)	20.6µM*	-21.3	-8.4%	3.98µM*
CCOC(=O)/C=C/S(=O)(=O)c1ccc(NC(C)=O)cc1	2.59µM*	-11.0	-14.3%	2.31µM*
COc1ccc(/C=N/NC(=O)c2nc(Cl)c(Cl)c(N)c2Cl)cc1COc1ccccc1F	0.0%	16.4	1.2%	4.5%
C=C1C(=O)C=C2CN(C(=O)c3ccccc3)[C@@](Cc3ccc(F)cc3)(C(=O)OC)[C@@H]12	1.3µM*	?	?	3.66µM*
SMILES	SW480 rereplic	Giardia kill	uPA surface inh	MCF10A rereplic
COc1ccc(C(C)=O)cc1COC(=O)Cc1cc(OC)c(OC)c(OC)c1	-13.6%	-3.2	3.6%	0.1%
Cc1ccc(NC(=O)CN(C)C(=O)c2cccc(S(=O)(=O)N3CCc4ccccc43)c2)cc1	0.9%	20.4	2.2%	1.7%
O=C1N=C2SCCN2C(=O)C1Cc1ccc(Cl)cc1 (centres undefined)	-2.1%	/	/	11.5%
COc1cnc(-c2ccccn2)nc1Sc1ccccc1	?	27.2	1.3%	7.4%
CC(C)(C)CN1CCN(Cc2cc3ccccc3[nH]2)CC1CCO (centres undefined)	?	14.2	2.9%	0.651µM*
NS(=O)(=O)c1ccc(N2N=C(c3ccccc3)CC2c2cccc(F)c2)cc1 (centres undefined)	4.11µM*	-18.3	6.9%	2.59µM*
Cc1ccc(/C=N/NC(=O)c2ccc3ccccc3c2)s1	4.11µM*	24.9	4.47µM*	4.61µM*
CC(C)(C)C(=O)NC(Nc1cccc2cccnc12)C(Cl)(Cl)Cl (centres undefined)	23.1µM*	-15.0	-7.8%	20.6µM*
COc1ccc(C=CC(=O)c2ccc(OC)c(OC)c2O)cc1OC	?	-5.6	-18.6%	?
COc1ccc(-c2oc3ccc(N4CCOCC4)cc3c2C#Cc2ccc(N)cc2)cc1	?	-6.2	-2.0%	5.8µM*
CCOc1ccc(-c2ccc(SCC(=O)Nc3nnc(CC)s3)nn2)cc1	0.1%	?	-5.6%	3.3%
Cc1cc(O)cc(O[C@H]2OC(CO)[C@H](O)[C@@H](O)[C@H]2O)c1 (some centres undefined)	-11.2%	9.4	24.5%	4.6%
O=C(NC(c1cccnc1)C(F)(F)F)c1cc(COc2ccc3c(c2)CCCC3)on1 (centres undefined)	?	-8.7	?	?
C1=NN(c2ccccc2)C=NN1c1ccccc1	?	9.3	0.9%	5.4%
CCN(c1ccccc1)S(=O)(=O)c1ccc(OC)c(NC(=O)CNC)c1	28.9%	1.2	-7.2%	8.2µM*
N#CNC(=Nc1ccccc1)SCc1ccc(C(=O)O)cc1	0.8%	5.4	-2.9%	?
Oc1ccccc1C1C=C(c2ccc3c(c2)OCO3)NC(c2cccc(F)c2)N1 (centres undefined)	/	-19.1	/	/
COc1ccc2c(c1)NC(c1cc(Cl)cc(Cl)c1O)c1cccn1-2 (centres undefined)	-1.5%	6.3	1.3%	15.9%
Cc1ccc(N/C(C(Cl)=C(Cl)Cl)=C(/Cl)[N+](=O)[O-])c(C)c1	?	-94.4*	?	-2.2%
CC(=O)c1ccc(NC(=O)c2cc(CC(C)C)nc3ccccc23)cc1	-2.3%	-0.3	20.8%	0.82µM*
O=C(CNCc1ccccc1)Nc1ccc(Oc2ccccc2)cc1	18.4µM*	-2.8	-13.0%	?
COc1ccc(-c2cc(C)no2)cc1S(=O)(=O)NCc1ccc(OC(C)C)cc1	-15.4%	-28.8	-1.6%	19.8%
c1ccc(CN2CCC(N3CCN(Cc4ccc5c(c4)OCO5)CC3)CC2)cc1	-0.5%	-10.0	-1.8%	20.6µM*
CC(=O)Nc1cc2c(cc1[N+](=O)[O-])-c1ccccc1C2=NO	0.3%	7.0	-0.9%	-1.3%
CC1CCCN(C2=NC(=O)/C(=C/c3cn(-c4ccccc4)nc3-c3cccc(S(=O)(=O)N(C)C)c3)S2)C1 (centres undefined)	0.2%	0.9	7.6%	?

Screens: PubChem, National Center for Advancing Translational Sciences (NCATS)
